In assay [1] the target is Cytochrome P450 2C9 (Homo sapiens) (UniProt P11712). As to the kind of experiment: Cytochrome P450 family 2 subfamily C member 9 (CYP2C9) small molecule antagonists: luciferase biochemical (cell-free) qHTS assay (AID 1645842; active means well fitted curve in the direction sought with a large enough effect in the repeat runs; an effect the other way counts as inactive or inconclusive; further: nearly all actives have a fitted effect of over 55% in size). Particulars: P450-Glo CYP2C9 enzyme assay, luciferin luminescence; series mostly up to 57.4 µM. The gist of the method: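 Luminescence, after 20 min with luciferin detection reagent, reflected CYP2C9 turnover during a 1 h NADPH-driven reaction at 37C. Enzyme-substrate mix contained 0.4% bovine serum albumin and was preincubated with compound 10 min at room temperature.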
Sequence of Cytochrome P450 2C9 (Homo sapiens) (P11712 whole entry, looked up): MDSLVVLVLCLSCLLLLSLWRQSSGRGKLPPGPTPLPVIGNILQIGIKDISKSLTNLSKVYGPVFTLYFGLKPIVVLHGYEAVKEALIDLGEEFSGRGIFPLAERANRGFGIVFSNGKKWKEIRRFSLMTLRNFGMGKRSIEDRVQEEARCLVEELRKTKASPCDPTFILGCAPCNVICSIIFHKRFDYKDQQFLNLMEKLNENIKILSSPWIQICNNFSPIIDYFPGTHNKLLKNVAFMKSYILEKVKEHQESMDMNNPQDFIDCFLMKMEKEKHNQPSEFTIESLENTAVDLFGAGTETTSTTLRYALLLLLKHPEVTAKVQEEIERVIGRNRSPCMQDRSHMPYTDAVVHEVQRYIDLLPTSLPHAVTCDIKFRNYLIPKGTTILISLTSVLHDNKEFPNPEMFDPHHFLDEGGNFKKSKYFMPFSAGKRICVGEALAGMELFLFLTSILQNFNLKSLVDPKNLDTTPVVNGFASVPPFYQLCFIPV

Assay [2] in a line: Primary qHTS for inhibitors of nuclear receptor binding SET domain protein 2 (NSD2) in an isogenic RCH-ACV NSD2 p.E1099K mutant (9B) (AID 1645876). Further: nearly all actives have a fitted effect of over 70% in size. As to conditions: RCH-ACV NSD2 E1099K (9B) viability, CellTiter-Glo, 72 h; series mostly up to 44.9 µM.
Assay [3] in a line: Primary qHTS for inhibitors of nuclear receptor binding SET domain protein 2 (NSD2) in an RCH-ACV wild type WT cells (2C) (AID 1645877). Further: nearly all actives have a fitted effect of over 70% in size. As to conditions: RCH-ACV (leukaemia line) NSD2 WT (2C) viability, CellTiter-Glo, 72 h; series mostly up to 44.9 µM.

The record followed here is PubChem BioAssay (NCATS).

“And” between values parts separate entries of the source, which are not always exact repeats. Equal entries are not always repeated. Inconclusive results are not listed. The source made the active and inactive calls. Unless noted, the call rests on the fitted dose curve; in most records, active means well fitted curve in the direction sought with a large enough effect; inconclusive means small, poorly fitted or top-dose-only effect, or another doubt; inactive means no such curve, though single readings can be large; an effect the other way counts as inactive or inconclusive.
Potency means the concentration at half of the fitted maximal effect.

On to `Clc1ccc(Cn2c(Cc3ccccc3)nc3ccccc32)cc1`, for which the Potency in assay [1] was 9.52 µM (active); in assay [2], 11.5 µM (active); in assay [3] it was 18.3 µM (active).

As to `CCCCC1CCN(CCCN2C(=O)CCc3ccccc32)CC1`, in assay [1], the Potency entry is “inactive”. Moreover, the Potency was 20.5 µM (active) in assay [2] and 11.5 µM (active) in assay [3].

As for `COc1cc(/C=N\NC(=O)c2ccc3c(c2)OCO3)ccc1OCc1ccccc1`, in assay [1], the Potency is 2.39 µM (active). Further, the Potency entry in assay [2] and in assay [3] was “inactive” each time.

On to `CN(C)CCN(Cc1ccccc1)C(=O)c1cc(-c2ccc(F)cc2)n2nc(C(C)(C)C)cc2n1`, for which the results for the Potency in assay [1], in assay [2] and in assay [3] were 16.9 µM (active), 3.25 µM (active) and 2.9 µM (active), respectively.

On to `CC(C)OC(=O)N1CCC(Oc2ncnc3c2cnn3-c2ccc(S(C)(=O)=O)cc2F)CC1`, for which, in assay [1], the Potency is 3.79 µM (active). Further, the Potency result in assay [2] and in assay [3] was “inactive” in each case.

As for `OC(c1ccc(-c2ccc(CN3CCN(Cc4ccncc4)CC3)cc2)c(F)c1)(C(F)(F)F)C(F)(F)F`, the Potency in assay [1] is 1.34 µM (active). Moreover, the Potency entry in assay [2] and in assay [3] was “inactive” in each case.

As for `CCC(CC)C(c1ccc(Nc2nc3ccccc3s2)cc1)n1cncn1` (stereo not given), the Potency in assay [1] was 0.952 µM (active); in assay [2] it was 18.6 µM (active); in assay [3], 18.6 µM (active).

In the case of `CC1=C(C(=O)OC2CCCCC2)C(c2ccc([N+](=O)[O-])cc2)C2=C(CC(C)(C)CC2=O)N1` (stereo not given), in assay [1], the Potency was 12 µM (active). Moreover, the Potency result in assay [2] and in assay [3] was “inactive” in each case.

Regarding `CC#CC(=O)Nc1ccc2ncnc(Nc3cccc(Br)c3)c2c1`, the Potency result in assay [1] is “inactive”. The Potency in assay [2] was 1.29 µM (active) and 1.3 µM (active); in assay [3], 1.03 µM (active) and 1.16 µM (active).

Regarding `O=C(NCCO)c1cccc(-c2cc(Nc3ccc(OC(F)(F)F)cc3)ncn2)c1`, the values for the Potency in assay [1], in assay [2] and in assay [3] were 21.3 µM (active), 18.3 µM (active) and 18.3 µM (active), respectively.
